Screening data deposited in PubChem by National Center for Advancing Translational Sciences (NCATS).
Sampled rows, rich in hits. Any-hit rate of the full collection: about 2.3%.
p53ts 32C tox – qHTS Screen for Compounds that Selectively Target Cancer Cells with p53 Mutations: Cytotoxicity of p53ts Cells at the Permissive Temperature | Potency, µM (doses to about 46.1 µM), inactives show at the highest dose activity change, negative = cytotoxicity, actives largely listed as cytotoxic | 130,000 compounds, 0.93% hits | H1299-p53A138V at 32C, ATP luminescence viability, 24 h | AID 924, 2007;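 also: 0% = DMSO and -100% = full killing by reference compound; nearly all actives have a fitted effect of over 55% in size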
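ATP-content luminescence (ATPlite) read-out after 24 h compound exposure at 32C in H1299-p53A138V cells (600/well). Tested up to 46 uM. Normalized to DMSO (0%) and 100 uM tamoxifen (100% killing); Hill-fit AC50.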
ERK AVP block – qHTS Assay for Inhibitors of the ERK Signaling Pathway using a Homogeneous Screening Assay. Potency, µM (highest dose often 57.5 µM), for the others: top-dose activity, negative = inhibition, hits mostly inhibitors. 72,000 compounds, 0.99% hits. HEK293-V1b, vasopressin-stimulated pERK AlphaScreen; also: % is scaled to controls: 0 for no effect and ±100 for the full control effect; nearly all actives have a fitted effect of over 55% in size
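Phosphorylated ERK1/2 detected via AlphaScreen bead proximity in lysates of V1b-expressing HEK293 cells given 25 nM vasopressin for 5 min after 30 min compound exposure (37 °C). AC50 from Hill equation; basal DMSO 0%, vasopressin 100%.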
IkB signaling – IkB Signaling; 110,000 compounds, 0.04% hits; Potency, µM (highest dose often 57.1 µM), for inactives: at the top dose IkBa stabilization activation; ABC-DLBCL IkBa-CBG/CBR dual luciferase ratio, 4 h; response scale: scaled: untreated 0%, proteasome inhibitor 100%; AID 445, 2006; active = well fitted curve in the direction sought with a large enough effect in the signal ratio, not every such curve was filed as active; inconclusive = small, poorly fitted or top-dose-only effect, or a change in a side signal; the % refers to the signal ratio;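 also: the direction sought is a rising ratio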
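Curves were fitted separately to fusion (green), unfused (red) and ratio luminescence, then classed by r2, magnitude and activity. Cells: OCI-Ly3, 4 h compound plus doxycycline at 37C; 10 uM MG-132 defined full response.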
p53ts 39C tox – qHTS Screen for Compounds that Selectively Target Cancer Cells with p53 Mutations: Cytotoxicity of p53ts Cells at the Nonpermissive Temperature | 130,000 compounds, 1.5% hits | H1299-p53A138V viability at 39C, ATP luminescence, 24 h | Potency, µM (titrated, usually from 46.1 µM), without a hit: at the highest dose activity change, negative = cell killing, most hits filed as cytotoxic; also: % is scaled to controls: 0 for no effect and ±100 for the full control effect; nearly all actives have a fitted effect of over 55% in size
Peg3 imprint – qHTS Assay for Compounds that Induce Erasure of Genomic Imprints | mouse ES Peg3-LacZ reporter, beta-gal luminescence, 40 h | Potency, µM (top dose mostly 60.7 µM), inactives show at the highest dose activity change, positive = activation, most hits filed as activators | 110,000 compounds, 0.02% hits | AID 1948, 2009
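Each well holds 300 Peg3LacZ-Neo (maternal) female ES cells incubated 40 h at 37C, 5% CO2. LacZ is measured by BetaGlo luminescence, with AC50 and maximum efficacy derived from dose-response curves.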
* = called active by the depositor; ? = inconclusive; nt = no result shown; ! = a repeat was not active; [ ] = another dose, or the depositor's remark. Unless noted, calls follow the shape of the dose curve; as a rule, active = well fitted curve in the direction sought with a large enough effect; inconclusive = small, poorly fitted or top-dose-only effect, or another doubt; inactive = no such curve, though single readings can be large; an effect the other way counts as inactive or inconclusive. Potency is read from the fitted curve at half-maximal effect.

SMILES	p53ts 32C tox	ERK AVP block	IkB signaling	p53ts 39C tox	Peg3 imprint
O=S1(=O)C=C(Sc2nnc(-c3ccccc3)o2)c2ccccc21	13µM*	?	?	?	-54%
Cc1ccc(C)c(-c2nc3ccc(N)cc3[nH]2)c1	-12%	21%	?	-21%	-62%
CN(C)CCN(Cc1ccccc1)S(=O)(=O)c1cccc2cccnc12	1%	nt	0%	10%	-8%
COc1cc2cc3c4c(cc(OC)c(OC)c4c2cc1OC)CCN3C	32µM*	?	3%[11.4 µM]	32µM*	-47%
CCCSc1ncnc2c1oc1ccccc12	0%	14%	-2%	-7%	-8%
O=S1(=O)C=C(Sc2nc3ccccc3s2)c2ccccc21	13µM*	13µM*	?	?	-36%
Cc1ccc(CNS(=O)(=O)c2ccc3[nH]c4c(c3c2)CCCCC4)cc1	-2%	nt	?	20µM*	-5%[10.9 µM]
COC(=O)/C=C\CCc1coc(/C=C\CNC(=O)OC)n1	2%[9.22 µM]	15%[11.5 µM]	nt	-3%[9.22 µM]	nt
Cc1ccc2nc(/C(C#N)=N/O)[nH]c2c1	7.9µM*	-14%	?	?	-14%
CN(C)CCN(Cc1ccco1)C(=O)c1oc2ccccc2c1NC(=O)c1ccccc1	0%	nt	?	-20%	-7%[10.9 µM]
CC(=O)NCCNc1nc(-c2ccc(N(C)C)cc2)nc2ccccc12	?	-24%	-7%[11.4 µM]	13µM*	?
N#Cc1cccc(-c2nccc(NCc3cccnc3)n2)c1	4%	16µM*	0%[11.4 µM]	-24%	10%
COc1cc(-c2ccc(N=Nc3ccc4c(S(=O)(=O)O)cc(S(=O)(=O)O)c(N)c4c3O)c(OC)c2)ccc1N=Nc1ccc2c(S(=O)(=O)O)cc(S(=O)(=O)O)c(N)c2c1O	?	16µM*	?	10µM*!	-43%
CS(=O)(=O)c1ncc(Cl)c(C(=O)Nc2ccc(N3CCOCC3)cc2)n1	13µM*	39%	?	?	-73%
O=c1c(-c2cccs2)nc2cnc(N3CCNCC3)nc2n1CCc1ccccc1	?	-9%	0%[11.4 µM]	16µM*	-37%
CO[C@H]1COC(=O)[C@H](C)COC(=O)[C@H](C)NC(=O)C/C=C\[C@H]1C	9%[9.22 µM]	2%[11.5 µM]	nt	10%[9.22 µM]	nt
COc1ccc(Cl)cc1NC(=O)CCS(=O)(=O)c1nc(-c2cccs2)cc(C(F)(F)F)n1	?	nt	?	?	-13%[10.9 µM]
Cc1cc(C)nc(SC2=CS(=O)(=O)c3ccccc32)n1	-30%	-3%	?	?	-27%
CCCc1nnc2n1N=C(c1ccc(OC)c(OC)c1)CS2	4%	16µM*	-3%	-20%	-18%
Cc1cccc(/N=C/c2c(O)[nH]c3ccccc23)n1	?	-19%	9%	?	-65%
CC(C)CO/N=C1/[C@H]2O[C@@H]2[C@@H](O)[C@H]2[C@H]1CCn1c(=O)n(C)c(=O)n12	0%[9.22 µM]	1%[11.5 µM]	nt	0%[9.22 µM]	nt
CCOc1ccccc1Nc1nc(-c2cccc(Cl)c2)c2c(n1)-c1ccccc1OC2	?	nt	?	13µM*	-13%[10.9 µM]
CCOc1ccc(CN2C(=O)C(=O)c3cccc(C)c32)cc1OC	-2%	nt	0%	13µM*	15%[10.9 µM]
CC(C)c1ccc(NC(=O)c2ccc3oc(=O)c(S(=O)(=O)c4ccc(F)cc4)cc3c2)cc1	10µM*	nt	?	2.5µM*	?
Cn1nc(C(=O)N2CCN(c3ccc(F)cc3)CC2)c2c1-c1ccccc1SC2	?	nt	0%	20µM*	-10%[10.9 µM]
SMILES	p53ts 32C tox	ERK AVP block	IkB signaling	p53ts 39C tox	Peg3 imprint
Cc1cc2ncn(CC(=O)O)c2cc1C	-1%[9.22 µM]	4%[11.5 µM]	1%[11.4 µM]	-4%[9.22 µM]	0%[10.9 µM]
CCOC(=O)N1CCC(=C2c3ccc(Cl)cc3CCc3cccnc32)CC1	?	20µM*	?	?	-23%
COc1ccc(-c2noc(CSc3nnc(-c4ccncc4)n3-c3ccc(C)cc3)n2)cc1OC	3%	nt	-1%	-13%	-16%[10.9 µM]
CCc1ccc2oc(-c3cccc(NC(=O)c4cccnc4)c3)nc2c1	?	25µM*	12%	-29%	-23%
Cc1ccccc1C(=O)NCc1ccncc1	0%	25µM*	0%	-17%	nt
N#CCc1ccccc1[N+](=O)[O-]	10%[1.84 µM]	15%	10%	10%	-6%
C=C1CC[C@@H](O)C/C1=C/C=C1\CCC[C@]2(C)[C@@H]1CC[C@H]2[C@@H](C)/C=C\[C@@H](C)C(C)C	nt	nt	2%[11.4 µM]	nt	nt
CCCCn1c(=N)n(CCCOc2ccc(F)cc2)c2ccccc21	?	nt	?	10µM*	-25%[10.9 µM]
Nc1ncnc2c1ncn2[C@H]1O[C@@H](C(=O)OCCO)[C@@H](O)[C@H]1O	1%[9.22 µM]	3%[11.5 µM]	-1%[11.4 µM]	1%[9.22 µM]	-20%[10.9 µM]
Cc1cccc(CS(=O)(=O)c2ncc(Cl)c(C(=O)NCc3ccccc3)n2)c1	25µM*	nt	?	5µM*	-28%[10.9 µM]
C=CC(=O)OCCCC	-3%[1.84 µM]	10%	1%	7%	3%
O=C(O)/C(=C\c1ccccc1)Cc1ccccc1	5%[9.22 µM]	-15%[11.5 µM]	-1%[11.4 µM]	9%[9.22 µM]	?
N#CCCn1c(=O)cnc2cnc(N3CCOCC3)nc21	-5%	6.3µM*	-2%[11.4 µM]	?	nt
Cc1cc(N2CCN(C)CC2)nc2ccc(NC(=O)c3ccc4c(c3)OCO4)cc12	?	13µM*	?	-23%	-22%
COc1ccccc1C(=O)Nc1ccc(N2CCN(S(C)(=O)=O)CC2)cc1	-25%	-7%	0%	?	-1%
CN(C)c1ccc(N=Cc2nc(-c3ccccc3)oc2O)cc1	-5%	13µM*	0%	-13%	-33%
CCN(c1cccc(C)c1)S(=O)(=O)c1ccc(O)c(C(=O)O)c1	7%	nt	nt	11%	nt
OC[C@H]1O[C@@H](n2cnc3c(NCc4ccccc4)ncnc32)[C@H](O)[C@@H]1O	6.3µM*	1%	nt	10µM*	-1%
CC[C@@H]1C(c2cccc(C)c2)=NN(c2ccc(Br)cc2)[C@H]1C(=O)N1CCOC1=O	nt	nt	nt	nt	-16%
COc1cccc(-n2c(=O)c3sc4ccccc4c3n(CC(=O)Nc3ccccc3C)c2=O)c1	-12%	nt	7%	1%	-8%[10.9 µM]
CCOc1ccc(-c2nnc(-c3ccccc3)o2)cc1	?	nt	nt	-12%	nt
